A short description of assay [1]: AP1 Signaling Pathway (AID 357).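 Further: ME-180 reporter cells stimulated with EGF at its EC50 level; on the % scale 0 is the no-effect control and ±100 the full control effect.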 The note with it: ME-180 AP-1-bla reporter, EGF-induced, beta-lactamase ratio, 5 h. In short, it runs like this:
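AP-1-bla ME-180 cells, Opti-MEM + 0.5% dialyzed FBS, plated overnight 37 °C. Cpd titration + EC50 EGF, 5 h 37 °C. CCF4 2.5 h RT; ex 405, em 460/530 ratio → %activity, AC50.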

A short description of assay [2]: NFAT Signaling Pathway (AID 444).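 Further: carbachol stimulus at about its EC50 of 1 µM final; on the % scale 0 is the no-effect control and ±100 the full control effect.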 The following applies: Jurkat NFAT-bla M1, carbachol, beta-lactamase ratio, 5 h. In short, it runs like this:
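Jurkat cells with NFAT-driven β-lactamase reporter and co-expressed M1 receptor, stimulated with carbachol (final 1 uM, ~EC50), compound titration, 5 h at 37 °C. CCF4 loaded 1 h at RT; 460/530 nm ratio gave %activity and AC50.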

The nature of assay [3]: Stat Signaling Pathway (AID 446).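 Further: ME-180 cervical cancer cells given 40 pM IL-6 alongside compound; SIE-controlled beta-lactamase reporter measured as 460/530 nm FRET emission ratio; on the % scale 0 is the no-effect control and ±100 the full control effect.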 The following applies: ME-180 (cervical carcinoma) SIE beta-lactamase reporter, IL-6 stimulated, 5 h; series mostly up to 17.2 µM. In short, it runs like this:
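IL-6/STAT signaling read in ME-180 cells via an SIE beta-lactamase reporter. Stimulus was 40 pM IL-6 (its AC50) for 5 hrs, so both activation and inhibition register.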

Assay [4] has as its target Cytochrome P450 1A2 (Homo sapiens) (UniProt P05177). The assay can be described thus: p450-cyp1a2 (AID 410; calls by dose curve; further: potency means the concentration at half of the fitted maximal effect;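 on activity change, negative = inhibition: -100% = full effect of reference inhibitor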). The note with it: recombinant CYP1A2, luciferin-ME demethylation, luminescence; series mostly up to 57 µM. In short, it runs like this: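 Luminescent readout of luciferin formed from Luciferin-ME by human CYP1A2; data normalized against complete inhibition by 57 uM furafylline. Enzyme 20nM, substrate 100uM at Km, 100mM KPO4 buffer, 60 min reaction at room temperature.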

Assay [5] addresses Glucocorticoid receptor (Homo sapiens) (UniProt P04150). Briefly: GR-GFP Redistribution (AID 450;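 active means compounds whose dose series gives a full or clear partial fitted curve of increased nuclear translocation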; further: potency means the concentration at half of the fitted maximal effect). The note with it: U2OS GR-GFP nuclear translocation, laser cytometry, 2 h.
For assay [6] the target is unchanged. Briefly: GR-EFC Redistribution (AID 451; calls by dose curve; further: potency means the concentration at half of the fitted maximal effect). The note with it: CHO-K1 GR-EFC translocation, beta-gal luminescence, 2 h. In short, it runs like this:
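CHO-K1 cells expressing nuclear EA and GR-ED fragments of b-gal; compounds titrated up to 46 uM final, 2 h at 37 C. GR nuclear translocation read as complemented b-gal luminescence after 1 h RT detection.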

For assay [7], the target named is Mitogen-activated protein kinase 10 (Mus musculus) (UniProt Q61831). The assay can be described thus: JNK3 AlphaScreen Assay (AID 530).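 Further: kinase came from lysate of stimulated human HepG2 cells.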 Further: potency means the concentration at half of the fitted maximal effect.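 On activity change, negative = inhibition: signal reports phosphorylation of biotinylated GST-cJun 1-79 at Ser73 with 10 µM ATP; on the % scale 0 is the no-effect control and ±100 the full control effect.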 The following applies: JNK3 lysate, c-Jun phosphorylation; series mostly up to 57.1 µM. An outline of the steps:
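Pre-activated (IL-1β/TNFα) JNK3 in HepG2 lysates phosphorylates biotin-GST-cJun(1-79), 10 uM ATP; anti-phospho-cJun(Ser73) AlphaScreen read at room temperature, pH 7.6 Tris buffer. Compounds pre-incubated 15 min as titrations.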
(In Alpha technology, singlet oxygen from a donor bead excites a nearby acceptor bead.)

Where “and” joins values, the source holds several entries; their conditions need not be identical. Identical values can stand only once. Results filed as inconclusive are left out. The source holds several records for some structures; these can differ, active in one and inactive in another. Calls of active or inactive are those of the source. Unless noted, the call rests on the fitted dose curve; in most records, active means well fitted curve in either direction with a large enough effect (not every such curve was filed as active); inconclusive means small, poorly fitted or top-dose-only effect, or another doubt; inactive means flat fitted curve, though single readings scatter.

Chain of Glucocorticoid receptor (Homo sapiens) (P04150 whole entry, looked up): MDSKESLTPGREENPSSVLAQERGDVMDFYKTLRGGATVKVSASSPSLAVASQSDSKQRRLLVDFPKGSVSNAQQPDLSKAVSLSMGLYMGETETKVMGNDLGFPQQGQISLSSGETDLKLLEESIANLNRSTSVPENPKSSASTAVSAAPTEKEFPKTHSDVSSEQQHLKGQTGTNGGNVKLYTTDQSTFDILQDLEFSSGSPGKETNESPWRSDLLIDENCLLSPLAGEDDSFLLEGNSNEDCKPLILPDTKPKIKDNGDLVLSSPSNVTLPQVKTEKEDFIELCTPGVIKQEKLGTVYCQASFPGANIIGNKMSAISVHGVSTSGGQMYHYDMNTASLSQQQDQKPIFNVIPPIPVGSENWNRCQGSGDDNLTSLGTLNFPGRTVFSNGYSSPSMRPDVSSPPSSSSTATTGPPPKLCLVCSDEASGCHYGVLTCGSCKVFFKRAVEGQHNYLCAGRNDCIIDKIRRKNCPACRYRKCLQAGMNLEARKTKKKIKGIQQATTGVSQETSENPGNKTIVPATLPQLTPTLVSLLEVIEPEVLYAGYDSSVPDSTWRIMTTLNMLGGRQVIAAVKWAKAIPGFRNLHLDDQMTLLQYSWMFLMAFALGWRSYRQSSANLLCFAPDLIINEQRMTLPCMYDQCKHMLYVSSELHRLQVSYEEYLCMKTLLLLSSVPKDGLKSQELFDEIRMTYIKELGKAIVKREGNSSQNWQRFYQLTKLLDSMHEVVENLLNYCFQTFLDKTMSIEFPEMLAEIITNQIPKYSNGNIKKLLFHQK
Chain of Cytochrome P450 1A2 (Homo sapiens) (P05177 whole entry, looked up): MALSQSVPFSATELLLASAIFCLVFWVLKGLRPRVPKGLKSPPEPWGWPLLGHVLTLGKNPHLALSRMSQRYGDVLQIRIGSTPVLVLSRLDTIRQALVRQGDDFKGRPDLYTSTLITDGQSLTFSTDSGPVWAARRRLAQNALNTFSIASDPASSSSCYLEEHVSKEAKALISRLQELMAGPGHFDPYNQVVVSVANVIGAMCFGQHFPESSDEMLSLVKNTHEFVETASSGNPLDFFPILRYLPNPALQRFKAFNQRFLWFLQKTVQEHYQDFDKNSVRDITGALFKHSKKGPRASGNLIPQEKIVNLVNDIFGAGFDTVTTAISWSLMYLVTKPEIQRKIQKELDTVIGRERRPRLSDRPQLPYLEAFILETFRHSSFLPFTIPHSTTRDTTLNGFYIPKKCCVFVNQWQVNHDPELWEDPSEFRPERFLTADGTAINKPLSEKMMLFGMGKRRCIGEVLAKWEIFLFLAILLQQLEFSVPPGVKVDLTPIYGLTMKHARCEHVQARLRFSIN

Turning to `CC(=O)OCC1=C(C(=O)O)N2C(=O)[C@@H](NC(=O)Cc3cccs3)[C@H]2SC1`, the values for the activity change, negative = inhibition in assay [1] (at 17.2 µM (top of the series)) and in assay [2] (at 17.2 µM (top of the series)) were -3.26% (inactive) and 0.294% (inactive), respectively. For the same compound, the outcome in assay [3] was inactive.
For `CN(C)[C@@H]1C(=O)C(C(N)=O)=C(O)[C@@]2(O)C(=O)C3=C(O)c4c(O)ccc(Cl)c4[C@@H](O)[C@H]3C[C@@H]12`, in that order: -3.11% (inactive), 0.847% (inactive) and “inactive”.
With `O=C(CCCN1CCC(O)(c2cccc(C(F)(F)F)c2)CC1)c1ccc(F)cc1`, the activity change, negative = inhibition in assay [1] (at 38 µM (top of the series)) was 14.4% (inactive); in assay [2] (at 38 µM (top of the series)), -2.13% (inactive). Besides, the Potency result in assay [4] and in assay [7] was “inactive” in each case. Moreover, the compound was classed as inactive in assay [3]. The Potency in assay [5] and in assay [6] was > 46 µM (inactive) each time.
Regarding `CCCCNc1c(C(=O)OCC)c(C)nc2c1cnn2CC`, the activity change, negative = inhibition was -13.4% (inactive) in assay [1] (at 38 µM (top of the series)), -22.8% (inactive) in assay [2] (at 17.2 µM (top of the series)) and -0.356% (inactive) in assay [2] (at 38 µM (top of the series)). The Potency in assay [4] was 631 nM (active) and 63.1 nM (active); in assay [5], > 46 µM (inactive) and > 20.6 µM (inactive); in assay [6] it was > 46 µM (inactive) and > 20.6 µM (inactive). The result in assay [3] was inactive. For the same compound, in assay [7], the Potency result is “inactive”.
For `O=C(O)CN(CCOCCOCCN(CC(=O)O)CC(=O)O)CC(=O)O`, the activity change, negative = inhibition is 4.77% (inactive) in assay [1] (at 38 µM (top of the series)) and 0.822% (inactive) in assay [2] (at 38 µM (top of the series)). The Potency result in assay [4] and in assay [7] was “inactive” throughout. In assay [3], the compound was called inactive. In addition, the Potency in assay [5] and in assay [6] was > 46 µM (inactive) throughout.
Consider `Cc1ccc(=O)n(-c2ccccc2)c1`, for which the activity change, negative = inhibition in assay [1] (at 38 µM (top of the series)) is -0.00383% (inactive); in assay [2] (at 38 µM (top of the series)), 14.9% (inactive). Further, the Potency entry in assay [4] is “inactive and 31.6 µM (active)”; in assay [7], 12.6 µM (active). The outcome in assay [3] was inactive.
Regarding `CO[C@@]1(NC(=O)CSCC#N)C(=O)N2C(C(=O)O)=C(CSc3nnnn3C)CS[C@@H]21`, the activity change, negative = inhibition is 6.1% (inactive) in assay [1] (at 17.2 µM (top of the series)) and -23.9% (inactive) in assay [2] (at 17.2 µM (top of the series)). Besides, the compound was called inactive in assay [3].
Consider `NCCCNCCSP(=O)(O)O`, for which the values for the activity change, negative = inhibition in assay [1] (at 38 µM (top of the series)) and in assay [2] (at 38 µM (top of the series)) were 11.2% (inactive) and -0.295% (inactive), respectively. The Potency entry in assay [4] and in assay [7] was “inactive” each time. The call in assay [3] was inactive. Further, the Potency in assay [6] is > 46 µM (inactive).
Take `Fc1ccc(C(c2ccc(F)cc2)N2CCN(C/C=C/c3ccccc3)CC2)cc1`: the activity change, negative = inhibition in assay [1] (at 17.2 µM (top of the series)) is -10.9% (inactive); in assay [2] (at 17.2 µM (top of the series)), -88.5% (active). Moreover, the compound was classed as inactive in assay [3].
As to `COc1ccc([C@@H]2Sc3ccccc3N(CCN(C)C)C(=O)[C@@H]2OC(C)=O)cc1`, the activity change, negative = inhibition in assay [1] (at 17.2 µM (top of the series)) is 23.2% (inactive). Also, the Potency entry in assay [4] was “inactive”. For the same compound, the Potency in assay [6] is > 46 µM (inactive).
In the case of `CC(C)(Oc1ccc(CCNC(=O)c2ccc(Cl)cc2)cc1)C(=O)O`, the activity change, negative = inhibition in assay [1] (at 17.2 µM (top of the series)) was 3.65% (inactive) and 3.52% (inactive); in assay [2] (at 17.2 µM (top of the series)) it was -9.97% (inactive) and 7.1% (inactive). The Potency entry in assay [4] and in assay [7] was “inactive” throughout. Moreover, the compound was called inactive in assay [3]. Besides, the Potency in assay [5] and in assay [6] was > 20.6 µM (inactive) throughout.
Turning to `COc1cc(C(=O)OCCCN2CCCN(CCCOC(=O)c3cc(OC)c(OC)c(OC)c3)CC2)cc(OC)c1OC`, the activity change, negative = inhibition was 24.5% (inactive) in assay [1] (at 17.2 µM (top of the series)) and 15.7% (inactive) in assay [1] (at 38 µM (top of the series)). Moreover, the compound was classed as inactive in assay [3]. The Potency in assay [6] is > 46 µM (inactive) and > 20.6 µM (inactive). In addition, the Potency entry in assay [7] is “inactive”.
